{"source": "PubChem BioAssay (NCATS)", "note": "Records with an inconclusive call do not appear. A call without a number means that no potency is given here. Active and inactive are the calls of the source. Calls follow the shape of the dose curve; as a rule, active = well fitted cell-killing curve with a large enough effect; inconclusive = small, poorly fitted or top-dose-only effect; inactive = flat fitted curve, though single readings scatter. Potency is read from the fitted curve at half-maximal effect.", "data": [{"experiment": "Cell Viability - Renal Proximal Tubule (AID 545); also: nearly all actives have a fitted effect of over 40% in size", "conditions": "renal proximal tubule cells viability, primary cells of rat origin; series mostly up to 91.7 µM", "source_text": "NIH Chemical Genomics Center [NCGC]\nNIH Molecular Libraries Screening Centers Network [MLSCN]\nNational Institutes of Environmental Health Sciences [NIEHS]\nNational Toxicology Program [NTP]\nWe have developed a 1536-well cell-based assay for quantitative high throughput screening (qHTS) against a number of cell lines to determine in vitro cytotoxicity of small molecules. This particular assay uses the renal proximal tubule cells which are derived from normal kidney cells freshly isolated from rat.\nNCGC Assay Protocol Summary:\nThe CellTiter-Glo luminescent cell viability assay (Promega) is a homogeneous method to measure the number of viable cells in culture. The end point readout of this assay is based on quantitation of intracellular ATP, an indicator of metabolic activity, using the luciferase reaction. Luciferase catalyzes the oxidation of beetle Luciferin to oxyluciferin and light in the presence of ATP. The luminescent signal is proportional to amount of ATP present.\nUsing the CellTiter-Glo luminescent cell viability assay, the amount of cellular ATP was measured in the renal proximal tubule cells with complete culture medium following compound treatment for 40 hours. The assay was performed in opaque white Kalypsys 1536-well plates. In the screen, tamoxifen and doxorubicin were used as positive controls. Library compounds were measured for their ability to cause acute toxicity in the cell line, as reflected by a decrease in intracellular ATP levels, in a concentration-dependent manner. […] AC50 values were determined from concentration-response data modeled with the standard Hill equation.\nqHTS protocol for CellTiter Glo renal proximal tubule cell assay\n[Step] [Parameter] [Value] [Description]\n1. Reagent; 5 uL; 1000 renal proximal tubule cells/well\n2. Time; 5 hr; 37 °C incubation\n4. Controls; 23 nL; Tamoxifen 0.34 uM to 100 uM & Doxorubicin 0.02 nM to 100 uM\n5. Time; 40 hr; 37 °C incubation\n6. Reagent; 5 uL; CellTiter Glo reagent\n7. Time; 20 min; Room Temperature\n8. Detection; Luminescence; Viewlux plate reader\nKeywords: cell viability, cytotoxicity, renal proximal tubule cells, luminescence, NTPHTS, NTPHTS_NCGC, NIEHS, EPA, DSSTox, MLSMR, MLSCN, NIH Roadmap, qHTS, NCGC", "values": [{"smiles": "CC12CCC(CC1)C(C)(C)O2", "Potency": "inactive"}, {"smiles": "Cc1cc2nc3c(=O)[nH]c(=O)nc-3n(C[C@H](O)[C@H](O)[C@H](O)CO)c2cc1C", "Potency": "inactive"}, {"smiles": "O=C1O[C@H]([C@@H](O)CO)C(O)=C1O", "Potency": "inactive"}, {"smiles": "COc1ccccc1O", "Potency": "inactive"}, {"smiles": "CCCCCCCCCCCCOS(=O)(=O)O", "Potency": "inactive"}, {"smiles": "CC1(C)[C@@H]2CC[C@@]1(C)C(=O)C2", "Potency": "inactive"}, {"smiles": "NCCNCCNCCN", "Potency": "inactive"}, {"smiles": "Cc1cc(CC(=O)O)n(C)c1C(=O)c1ccc(Cl)cc1", "Potency": "inactive"}, {"smiles": "CCCCOC(=O)c1ccc(O)cc1", "Potency": "inactive"}, {"smiles": "NCCNCCNCCNCCN", "Potency": "inactive"}, {"smiles": "Cc1c(O)cccc1C(=O)N[C@@H](CSc1ccccc1)[C@H](O)CN1C[C@H]2CCCC[C@H]2C[C@H]1C(=O)NC(C)(C)C", "Potency": "31.6 µM (active)"}, {"smiles": "NC(=O)N/N=C/c1ccc([N+](=O)[O-])o1", "Potency": "inactive"}, {"smiles": "Nc1ccc(S(=O)(=O)Nc2nccs2)cc1", "Potency": "inactive"}, {"smiles": "NC(=O)c1ncn([C@@H]2O[C@H](CO)[C@@H](O)[C@H]2O)n1", "Potency": "inactive"}, {"smiles": "Oc1cccc(O)c1", "Potency": "inactive"}, {"smiles": "O=C1c2c(O)cccc2Cc2cccc(O)c21", "Potency": "inactive"}, {"smiles": "COC(=O)C1=C(C)NC(C)=C(C(=O)OC)C1c1ccccc1[N+](=O)[O-]", "Potency": "31.6 µM (active)"}, {"smiles": "[Cl][In]([Cl])[Cl]", "Potency": "inactive"}]}]}
